1 sequence from paper PMC7862700, “An all-to-all approach to the identification of sequence-specific readers for epigenetic DNA modifications on cytosine” can be followed below.

What all share (assay): DAPPL (digital affinity profiling via proximity ligation, sequencing); 10 mM Tris-HCl pH 7.5, 50 mM NaCl, 1 mM DTT, 4% glycerol, room temperature, 30 min; GST-TFs on glutathione beads, 16-mer random dsDNA library, 0.1% formaldehyde crosslink after washing; high values mean tight binding
One assay concerns the target T1, FEV (Homo sapiens, UniProt Q99581 1-238).
T1 sequence: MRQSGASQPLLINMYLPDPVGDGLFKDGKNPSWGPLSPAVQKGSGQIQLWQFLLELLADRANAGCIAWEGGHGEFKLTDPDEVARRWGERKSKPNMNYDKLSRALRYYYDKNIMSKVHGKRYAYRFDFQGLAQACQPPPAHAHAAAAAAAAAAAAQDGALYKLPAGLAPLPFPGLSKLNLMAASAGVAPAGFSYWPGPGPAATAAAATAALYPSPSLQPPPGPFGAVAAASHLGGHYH
The note with it: protein: recombinant; tags: N-terminal GST; dsDNA, one strand shown. The method in brief: (§1)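 After expression in yeast as GST fusions, human transcription factors were bound to glutathione beads, DNA-barcoded and mixed with a tag-only sample. The pools were incubated with 200 nmole of a 16-mer random double-stranded DNA library in Tris/NaCl/DTT/glycerol buffer (30 min, room temperature), washed and crosslinked with 0.1% formaldehyde. Proximity ligation with BsaI/T4 ligase ran for 1 h at 37 °C, before PCR amplification and sequencing on an Illumina NextSeq500. Binding signal is a hexamer's read frequency for a factor divided by its frequency for the tag-only sample.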

A further assay deals with ETV5 (Homo sapiens, UniProt P41161 1-510). The note with it: protein: recombinant; tags: N-terminal GST; dsDNA, one strand shown. The method in brief: as §1
For a further assay, the target named is HSF1 (Homo sapiens, UniProt Q00613 1-529). The note with it: protein: recombinant; tags: N-terminal GST; chain copies: 3; dsDNA, one strand shown. The method in brief:
as §1

For the next assay, the target named is T2, SPIC (Homo sapiens, UniProt Q8N5J4 1-248).
T2 sequence: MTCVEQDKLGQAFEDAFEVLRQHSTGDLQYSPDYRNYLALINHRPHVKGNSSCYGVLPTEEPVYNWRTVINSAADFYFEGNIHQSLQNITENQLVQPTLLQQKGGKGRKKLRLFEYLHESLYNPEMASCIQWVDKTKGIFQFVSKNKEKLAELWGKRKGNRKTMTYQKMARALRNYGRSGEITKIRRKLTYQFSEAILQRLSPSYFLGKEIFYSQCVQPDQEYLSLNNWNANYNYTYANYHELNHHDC
Conditions: protein: recombinant; tags: N-terminal GST; dsDNA, one strand shown. Summed up:
as §1

The target of a further assay is ELF4 (Homo sapiens, UniProt Q99607 1-663). The note with it: protein: recombinant; tags: N-terminal GST; dsDNA, one strand shown. The method in brief:
as §1

The target of the next assay is T3, ELK4 (Homo sapiens, UniProt P28324-2 1-405).
T3 sequence: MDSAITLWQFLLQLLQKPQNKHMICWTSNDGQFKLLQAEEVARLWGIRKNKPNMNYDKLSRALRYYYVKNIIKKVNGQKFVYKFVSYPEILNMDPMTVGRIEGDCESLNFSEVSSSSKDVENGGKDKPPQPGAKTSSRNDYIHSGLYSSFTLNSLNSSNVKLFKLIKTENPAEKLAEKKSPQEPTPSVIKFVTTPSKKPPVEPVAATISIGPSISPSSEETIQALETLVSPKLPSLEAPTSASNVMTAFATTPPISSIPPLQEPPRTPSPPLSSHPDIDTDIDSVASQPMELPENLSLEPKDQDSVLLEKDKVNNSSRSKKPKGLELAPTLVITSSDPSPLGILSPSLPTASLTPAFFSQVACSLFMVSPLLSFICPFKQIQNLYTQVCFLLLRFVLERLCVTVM
The note with it: protein: recombinant; tags: N-terminal GST; dsDNA, one strand shown. Summed up: as §1

A further assay concerns the target T4, ETV2 (Homo sapiens, UniProt O00321 1-342).
T4 sequence: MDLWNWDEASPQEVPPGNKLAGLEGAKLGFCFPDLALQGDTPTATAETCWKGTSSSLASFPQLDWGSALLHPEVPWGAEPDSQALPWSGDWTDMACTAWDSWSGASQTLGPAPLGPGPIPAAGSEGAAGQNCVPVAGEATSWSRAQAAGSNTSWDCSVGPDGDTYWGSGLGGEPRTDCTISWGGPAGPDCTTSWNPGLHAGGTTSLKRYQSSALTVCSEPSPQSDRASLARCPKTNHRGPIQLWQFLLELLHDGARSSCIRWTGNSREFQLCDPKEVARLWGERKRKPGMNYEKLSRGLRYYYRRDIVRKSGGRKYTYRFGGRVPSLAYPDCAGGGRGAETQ
Conditions: protein: recombinant; tags: N-terminal GST; dsDNA, one strand shown. Summed up:
as §1

A further assay addresses T5, ELF3 (Homo sapiens, UniProt P78545 1-371).
T5 sequence: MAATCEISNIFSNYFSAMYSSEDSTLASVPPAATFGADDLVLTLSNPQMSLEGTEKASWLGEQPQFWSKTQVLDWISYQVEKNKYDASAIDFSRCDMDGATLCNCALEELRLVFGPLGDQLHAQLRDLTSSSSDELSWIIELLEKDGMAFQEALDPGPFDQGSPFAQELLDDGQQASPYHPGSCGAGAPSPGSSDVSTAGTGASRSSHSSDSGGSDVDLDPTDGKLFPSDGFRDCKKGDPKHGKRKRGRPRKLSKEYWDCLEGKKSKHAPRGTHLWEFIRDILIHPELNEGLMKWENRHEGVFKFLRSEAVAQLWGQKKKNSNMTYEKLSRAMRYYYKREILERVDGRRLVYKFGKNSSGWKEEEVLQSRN
The note with it: protein: recombinant; tags: N-terminal GST; dsDNA, one strand shown. Summed up: as §1

For a further assay, the target named is CRX (Homo sapiens, UniProt O43186 1-299). Conditions: protein: recombinant; tags: N-terminal GST; dsDNA, one strand shown. The method in brief: as §1
A further assay has as its target ETV1 (Homo sapiens, UniProt P50549 1-477). The note with it: protein: recombinant; tags: N-terminal GST; dsDNA, one strand shown. The method in brief: as §1
Another assay concerns the target T6, ERF (Homo sapiens, UniProt P50548 1-548).
T6 sequence: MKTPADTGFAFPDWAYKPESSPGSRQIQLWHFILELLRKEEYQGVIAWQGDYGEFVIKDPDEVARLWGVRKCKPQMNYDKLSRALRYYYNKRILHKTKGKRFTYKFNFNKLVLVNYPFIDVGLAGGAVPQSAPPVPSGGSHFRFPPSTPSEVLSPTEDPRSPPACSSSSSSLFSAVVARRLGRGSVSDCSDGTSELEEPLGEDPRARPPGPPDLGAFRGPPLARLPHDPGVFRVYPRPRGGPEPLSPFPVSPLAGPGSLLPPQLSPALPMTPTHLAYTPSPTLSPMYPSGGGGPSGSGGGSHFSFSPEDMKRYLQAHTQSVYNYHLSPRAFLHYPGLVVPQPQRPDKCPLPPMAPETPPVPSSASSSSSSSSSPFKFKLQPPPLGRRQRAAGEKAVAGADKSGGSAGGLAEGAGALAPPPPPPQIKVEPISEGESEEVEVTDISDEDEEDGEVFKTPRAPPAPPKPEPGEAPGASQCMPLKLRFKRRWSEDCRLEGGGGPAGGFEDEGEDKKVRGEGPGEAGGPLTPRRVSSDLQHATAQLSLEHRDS
The note with it: protein: recombinant; tags: N-terminal GST; dsDNA, one strand shown. The method in brief: as §1

For the next assay, the target named is T7, ETV3L (Homo sapiens, UniProt Q6ZN32 1-361).
T7 sequence: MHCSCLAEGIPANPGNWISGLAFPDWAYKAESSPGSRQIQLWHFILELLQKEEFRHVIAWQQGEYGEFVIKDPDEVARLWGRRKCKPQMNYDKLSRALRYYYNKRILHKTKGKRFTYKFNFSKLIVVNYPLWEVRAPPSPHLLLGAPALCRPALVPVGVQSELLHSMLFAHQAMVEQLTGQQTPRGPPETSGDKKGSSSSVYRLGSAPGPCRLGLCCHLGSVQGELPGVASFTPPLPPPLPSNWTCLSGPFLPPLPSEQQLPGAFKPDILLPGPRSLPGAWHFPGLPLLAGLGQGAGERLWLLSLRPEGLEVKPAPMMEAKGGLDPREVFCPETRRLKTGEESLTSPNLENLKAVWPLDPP
The note with it: protein: recombinant; tags: N-terminal GST; dsDNA, one strand shown. Summed up: as §1

The target of another assay is T8, ETS2 (Homo sapiens, UniProt P15036 1-469).
T8 sequence: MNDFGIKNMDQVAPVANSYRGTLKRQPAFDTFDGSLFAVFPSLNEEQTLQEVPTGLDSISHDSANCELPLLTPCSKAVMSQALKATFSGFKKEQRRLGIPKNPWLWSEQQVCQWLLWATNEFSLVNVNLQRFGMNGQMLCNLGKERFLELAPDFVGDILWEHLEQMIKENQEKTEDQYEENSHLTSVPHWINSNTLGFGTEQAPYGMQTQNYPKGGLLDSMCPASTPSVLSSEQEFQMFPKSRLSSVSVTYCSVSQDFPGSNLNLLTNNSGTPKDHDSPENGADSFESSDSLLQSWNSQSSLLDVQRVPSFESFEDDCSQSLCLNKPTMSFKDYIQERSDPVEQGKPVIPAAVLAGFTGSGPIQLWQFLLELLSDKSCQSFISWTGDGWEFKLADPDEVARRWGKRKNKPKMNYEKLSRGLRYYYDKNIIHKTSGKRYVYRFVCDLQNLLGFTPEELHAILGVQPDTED
Conditions: protein: recombinant; tags: N-terminal GST; dsDNA, one strand shown. Summed up:
as §1

The target of a further assay is T9, SPDEF (Homo sapiens, UniProt O95238 1-335).
T9 sequence: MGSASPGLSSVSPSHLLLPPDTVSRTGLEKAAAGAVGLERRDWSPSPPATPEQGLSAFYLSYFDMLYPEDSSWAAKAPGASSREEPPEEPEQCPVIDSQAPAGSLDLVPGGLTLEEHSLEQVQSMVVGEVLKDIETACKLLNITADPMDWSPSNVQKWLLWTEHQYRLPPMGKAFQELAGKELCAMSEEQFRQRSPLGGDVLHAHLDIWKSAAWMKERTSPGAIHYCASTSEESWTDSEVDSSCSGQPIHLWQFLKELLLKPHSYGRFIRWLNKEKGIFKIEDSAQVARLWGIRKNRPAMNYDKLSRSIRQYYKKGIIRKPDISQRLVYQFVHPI
The note with it: protein: recombinant; tags: N-terminal GST; dsDNA, one strand shown. The method in brief:
as §1

A further assay has as its target T10, ETV7 (Homo sapiens, UniProt Q9Y603 1-341).
T10 sequence: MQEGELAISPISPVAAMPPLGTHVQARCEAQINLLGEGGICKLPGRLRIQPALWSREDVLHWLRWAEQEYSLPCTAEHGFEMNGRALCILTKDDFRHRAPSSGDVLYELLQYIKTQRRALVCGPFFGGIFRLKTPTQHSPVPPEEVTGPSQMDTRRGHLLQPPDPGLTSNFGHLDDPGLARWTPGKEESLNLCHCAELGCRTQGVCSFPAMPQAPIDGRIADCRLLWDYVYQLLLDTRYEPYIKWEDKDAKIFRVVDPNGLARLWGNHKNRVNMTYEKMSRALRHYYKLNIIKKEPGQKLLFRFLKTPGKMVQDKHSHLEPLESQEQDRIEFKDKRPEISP
Conditions: protein: recombinant; tags: N-terminal GST; dsDNA, one strand shown. Summed up:
as §1

A further assay has as its target T11, ELF5 (Homo sapiens, UniProt Q9UKW6-2 1-255).
T11 sequence: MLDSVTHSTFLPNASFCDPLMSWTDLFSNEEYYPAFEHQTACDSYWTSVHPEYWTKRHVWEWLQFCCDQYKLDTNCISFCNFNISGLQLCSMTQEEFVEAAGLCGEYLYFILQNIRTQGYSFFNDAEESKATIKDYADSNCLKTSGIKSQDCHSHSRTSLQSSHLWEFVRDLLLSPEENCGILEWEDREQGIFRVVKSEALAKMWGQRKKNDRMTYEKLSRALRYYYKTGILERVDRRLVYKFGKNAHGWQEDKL
The note with it: protein: recombinant; tags: N-terminal GST; dsDNA, one strand shown. The method in brief:
as §1

In the next assay the target is T12, ETV3 (Homo sapiens, UniProt P41162-2 1-143).
T12 sequence: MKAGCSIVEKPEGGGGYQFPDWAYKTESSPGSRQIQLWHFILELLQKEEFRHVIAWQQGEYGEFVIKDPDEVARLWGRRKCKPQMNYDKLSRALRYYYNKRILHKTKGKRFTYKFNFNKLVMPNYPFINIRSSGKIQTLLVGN
Conditions: protein: recombinant; tags: N-terminal GST; dsDNA, one strand shown. Summed up:
as §1

For a further assay, the target named is ETV6 (Homo sapiens, UniProt P41212 1-452). Conditions: protein: recombinant; tags: N-terminal GST; dsDNA, one strand shown. Summed up:
as §1

Chain of HSF1 (Q00613 whole entry): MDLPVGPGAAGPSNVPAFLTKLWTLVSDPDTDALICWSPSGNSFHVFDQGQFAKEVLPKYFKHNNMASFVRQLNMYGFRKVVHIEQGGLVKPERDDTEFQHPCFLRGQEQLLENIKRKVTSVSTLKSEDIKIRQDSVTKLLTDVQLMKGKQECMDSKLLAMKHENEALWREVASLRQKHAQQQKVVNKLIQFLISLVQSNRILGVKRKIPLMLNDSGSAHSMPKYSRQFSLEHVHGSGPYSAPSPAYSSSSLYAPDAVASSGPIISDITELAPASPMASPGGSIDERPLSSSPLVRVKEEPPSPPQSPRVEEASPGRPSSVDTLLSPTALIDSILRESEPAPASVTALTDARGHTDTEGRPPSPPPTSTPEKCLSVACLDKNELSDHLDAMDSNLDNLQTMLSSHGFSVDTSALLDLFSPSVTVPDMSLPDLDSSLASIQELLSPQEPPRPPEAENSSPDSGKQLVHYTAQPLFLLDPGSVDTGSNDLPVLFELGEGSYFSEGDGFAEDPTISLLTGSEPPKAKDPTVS
Chain of ETV5 (P41161 whole entry): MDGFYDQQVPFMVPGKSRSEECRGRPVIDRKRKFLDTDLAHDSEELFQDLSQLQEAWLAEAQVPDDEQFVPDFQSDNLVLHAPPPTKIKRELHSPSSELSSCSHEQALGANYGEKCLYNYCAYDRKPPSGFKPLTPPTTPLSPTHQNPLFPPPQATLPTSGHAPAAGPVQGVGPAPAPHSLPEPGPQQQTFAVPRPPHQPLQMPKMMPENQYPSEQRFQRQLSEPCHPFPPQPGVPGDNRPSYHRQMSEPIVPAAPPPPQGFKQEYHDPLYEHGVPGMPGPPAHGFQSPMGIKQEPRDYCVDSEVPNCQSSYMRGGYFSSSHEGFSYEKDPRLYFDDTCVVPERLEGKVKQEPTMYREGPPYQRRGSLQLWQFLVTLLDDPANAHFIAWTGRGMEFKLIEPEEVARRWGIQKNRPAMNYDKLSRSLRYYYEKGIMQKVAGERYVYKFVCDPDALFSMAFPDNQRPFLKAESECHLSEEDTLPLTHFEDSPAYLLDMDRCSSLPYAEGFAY
Chain of CRX (O43186 whole entry): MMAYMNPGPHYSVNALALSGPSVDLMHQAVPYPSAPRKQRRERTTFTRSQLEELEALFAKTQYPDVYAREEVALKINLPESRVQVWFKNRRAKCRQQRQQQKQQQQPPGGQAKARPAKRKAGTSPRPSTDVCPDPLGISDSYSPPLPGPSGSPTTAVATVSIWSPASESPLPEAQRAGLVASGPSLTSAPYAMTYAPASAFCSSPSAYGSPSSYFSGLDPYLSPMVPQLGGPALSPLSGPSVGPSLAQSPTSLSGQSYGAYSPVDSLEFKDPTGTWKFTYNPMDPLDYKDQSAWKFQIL
Chain of ELF4 (Q99607 whole entry): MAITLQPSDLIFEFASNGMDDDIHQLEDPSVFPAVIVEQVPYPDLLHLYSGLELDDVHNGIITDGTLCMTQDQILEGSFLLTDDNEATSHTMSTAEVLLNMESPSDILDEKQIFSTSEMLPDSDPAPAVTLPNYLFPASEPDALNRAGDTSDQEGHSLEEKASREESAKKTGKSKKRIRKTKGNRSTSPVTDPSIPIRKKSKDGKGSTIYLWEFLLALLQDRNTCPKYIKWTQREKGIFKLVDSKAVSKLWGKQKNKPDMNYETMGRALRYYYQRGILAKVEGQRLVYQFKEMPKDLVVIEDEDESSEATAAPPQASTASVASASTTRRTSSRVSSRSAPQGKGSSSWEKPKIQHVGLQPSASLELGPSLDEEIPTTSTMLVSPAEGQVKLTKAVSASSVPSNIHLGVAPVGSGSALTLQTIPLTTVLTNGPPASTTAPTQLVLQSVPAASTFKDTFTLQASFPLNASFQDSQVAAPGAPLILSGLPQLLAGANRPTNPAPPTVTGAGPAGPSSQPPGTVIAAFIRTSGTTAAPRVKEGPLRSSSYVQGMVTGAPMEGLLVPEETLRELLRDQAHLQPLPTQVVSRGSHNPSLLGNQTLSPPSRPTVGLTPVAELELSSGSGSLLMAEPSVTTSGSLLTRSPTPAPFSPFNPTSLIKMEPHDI
Chain of ETV6 (P41212 whole entry): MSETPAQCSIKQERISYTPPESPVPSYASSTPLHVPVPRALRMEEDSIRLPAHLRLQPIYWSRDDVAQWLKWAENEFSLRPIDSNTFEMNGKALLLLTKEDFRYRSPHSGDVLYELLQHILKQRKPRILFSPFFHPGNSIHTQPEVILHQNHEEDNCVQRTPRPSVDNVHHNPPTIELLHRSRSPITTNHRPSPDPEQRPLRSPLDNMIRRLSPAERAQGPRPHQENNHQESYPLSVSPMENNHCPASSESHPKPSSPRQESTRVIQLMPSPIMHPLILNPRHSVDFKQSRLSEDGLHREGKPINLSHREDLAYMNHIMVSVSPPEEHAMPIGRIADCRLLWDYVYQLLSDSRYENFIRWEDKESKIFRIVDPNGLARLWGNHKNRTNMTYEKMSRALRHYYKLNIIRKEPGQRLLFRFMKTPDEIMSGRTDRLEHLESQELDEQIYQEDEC
Chain of ETV1 (P50549 whole entry): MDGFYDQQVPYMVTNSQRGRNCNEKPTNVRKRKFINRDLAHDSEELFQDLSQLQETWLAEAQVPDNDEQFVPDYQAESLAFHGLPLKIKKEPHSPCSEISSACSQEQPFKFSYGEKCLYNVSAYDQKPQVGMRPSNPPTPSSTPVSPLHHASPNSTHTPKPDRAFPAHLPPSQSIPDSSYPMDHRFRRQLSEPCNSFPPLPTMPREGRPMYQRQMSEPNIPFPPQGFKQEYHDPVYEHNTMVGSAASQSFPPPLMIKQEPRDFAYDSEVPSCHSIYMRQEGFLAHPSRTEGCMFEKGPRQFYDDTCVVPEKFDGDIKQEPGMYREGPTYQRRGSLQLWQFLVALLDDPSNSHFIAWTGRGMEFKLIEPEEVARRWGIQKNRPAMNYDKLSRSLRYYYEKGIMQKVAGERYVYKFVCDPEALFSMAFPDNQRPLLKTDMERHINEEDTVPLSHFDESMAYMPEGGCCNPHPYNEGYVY

Turning to TATGCT, the binding signal with FEV is 1.24 fold enrichment (6-mer frequency, TF over GST control); in the assay with ETV5 it was 1.39 fold enrichment (6-mer frequency, TF over GST control); with HSF1, 1.41 fold enrichment (6-mer frequency, TF over GST control); with SPIC, 1.6 fold enrichment (6-mer frequency, TF over GST control); in the assay with ELF4 it was 1.31 fold enrichment (6-mer frequency, TF over GST control); with ELK4, 1.4 fold enrichment (6-mer frequency, TF over GST control). The binding signal is 1.3 fold enrichment (6-mer frequency, TF over GST control) with ETV2; 1.37 fold enrichment (6-mer frequency, TF over GST control) with ELF3; 1.51 fold enrichment (6-mer frequency, TF over GST control) with CRX; 1.29 fold enrichment (6-mer frequency, TF over GST control) with ETV1; 1.18 fold enrichment (6-mer frequency, TF over GST control) with ERF; 1.45 fold enrichment (6-mer frequency, TF over GST control) with ETV3L. In addition, the binding signal is 1.29 fold enrichment (6-mer frequency, TF over GST control) with ETS2; 1.36 fold enrichment (6-mer frequency, TF over GST control) with SPDEF; 1.32 fold enrichment (6-mer frequency, TF over GST control) with ETV7; 1.29 fold enrichment (6-mer frequency, TF over GST control) with ELF5; 1.32 fold enrichment (6-mer frequency, TF over GST control) with ETV3; 1.24 fold enrichment (6-mer frequency, TF over GST control) with ETV6.
